This passage reports displacement results from PubChem BioAssay AID1240 (Sanford-Burnham Center for Chemical Genomics, 2008).

Screen size: about 50,000 compounds; about 800 (1.6%) showed an effect of 50% or more. The list comes from a sample in which strong results are over-represented; it also holds similar structures and randomly drawn compounds.

In this assay the target is Bcl-2-like protein 10 (Homo sapiens) (UniProt Q9HD36). In words: Phenotype converters, Bcl-B/TR3 peptide binding displacement, primary biochemical FP (AID 1240).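 Further: 0% = Bcl-B with tracer peptide and DMSO and 100% = tracer peptide lacking Bcl-B.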 The settings on record: GST-Bcl-B / FITC-TR3 peptide fluorescence polarization; stronger effect = higher value; compound at 3.75 mg/L. A general note: Polarisation of emitted light reports the rotation of a fluorescent probe.
Sequence of Bcl-2-like protein 10 (Homo sapiens) (Q9HD36 whole entry, looked up): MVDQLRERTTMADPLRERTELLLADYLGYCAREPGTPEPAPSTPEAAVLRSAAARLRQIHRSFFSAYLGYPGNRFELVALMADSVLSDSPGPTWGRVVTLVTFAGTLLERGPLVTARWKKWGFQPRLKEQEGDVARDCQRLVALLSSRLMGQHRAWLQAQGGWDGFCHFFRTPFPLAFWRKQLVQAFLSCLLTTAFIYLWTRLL
Regarding `S=C1NCCOCCOCCOCCNC(=S)N2CCOCCOCCN1CCOCC2`, the displacement was 14.7%.
Consider `CCNC(=O)/C=C/c1cn(-c2ccccc2)nc1-c1ccccc1`, for which the displacement is 9.4%.
With `O=C(O/C(=C/c1nccn1Cc1ccc(Cl)cc1)c1ccccc1)c1ccccc1`, the displacement came out at -1.2%.
Consider `O=C(Nc1ccc(Cc2ccncc2)cc1)c1ccc(Br)o1`, for which the displacement is 13.1%.
`COc1cc([N+](=O)[O-])ccc1-c1ccc(/C=C2\C(=O)NC(=O)N(c3ccccc3)C2=O)o1`: the displacement is 132%.
The figure for `CCN(CC)c1ccc(/C=C2N=C(/C=C/c3ccccc3)OC/2=O)cc1` is -28%; for `COc1ccc(Cl)cc1C(=O)Nc1cccc2nsnc12` it is 12.8%.
The figure for `O=Cc1cn(-c2ccccc2)nc1-c1ccc(Cl)cc1` is 7.5%; for `O=S(=O)(O)c1nc2ccccc2n1-c1ccccc1` it is -9.1%.
`COC(=O)C1=C(C)N(c2ccc(C)cc2)C(=O)/C1=C\c1ccc2c(c1)OCO2`: the displacement was 107%.
With `Cc1cc(/C=C2/NC(=O)NC2=O)c(-c2ccccc2)n1-c1ccccc1`, the displacement turned out to be -5.1%.
On to `COc1ccc(-c2ccc(/C=C3/C(=O)NC(=O)N(c4ccccc4)C3=O)o2)c([N+](=O)[O-])c1`, for which the displacement is 78.3%.
The figure for `COc1ccc2c(c1)C1C=CCC1C(c1cccc([N+](=O)[O-])c1)N2` (stereo unspecified) is -2.3%; for `O=C1N=c2ccc(Cl)cc2=C1c1sc(NS(=O)(=O)Cc2ccccc2)nc1O` it is -7.2%; for `CCOC(=O)C1=C(C)N=c2s/c(=C\c3ccc(N(C)C)cc3)c(=O)n2C1c1ccc(OC)c(OC)c1` (stereo unspecified) it is -38.5%.
Then `COC(=O)c1ccc(C(=O)OC)c(NC(=O)COc2ccccc2Cl)c1`, with 73.8%; and `O/N=C\c1ccc(-c2ccc(Cl)c(Cl)c2)o1`, with -7.3%; and `NS(=O)(=O)c1ccc(-c2ccc(/C=C3\Sc4ccccc4C3=O)o2)cc1`, with -71.8%.
Then `CCOc1ccc(/C=C2\C(=O)C(C(=O)OC)=C(C)N2c2ccc(F)cc2)cc1`, with -6.6%; and `O=C(Nc1ccc2c(c1)Cc1ccccc1-2)c1ccncc1`, with -3.2%; and `Cc1ccc([N+](=O)[O-])cc1-c1ccc(/C=C(\C#N)c2nc3ccccc3[nH]2)o1`, with -0.7%.
For the compound `O=C(Cc1cccs1)NCC1CCCO1` (stereo unspecified), the displacement was 14.5%.
With `O=C(O)/C=C\C(=O)Nc1ccc(C(=O)c2ccccc2)cc1`, the displacement is 3.2%.
As to `Cc1c(/C=C/c2nc3ccccc3c(=O)n2C)c2ccccc2n1C`, the displacement was 3%.
The figure for `COc1ccc(NC(=O)C/C(C)=N/NC(=O)c2cnccn2)cc1` is -21.6%; for `CCC1=NN2C(=N)/C(=C/c3ccc(-c4ccc(F)cc4)o3)C(=O)N=C2S1` it is 69.2%.
The figure for `CCOc1ccc(-c2csc(/C(C#N)=C/c3ccco3)n2)cc1` is -6%.
The figure for `O=C(CCCN1C(=O)/C(=C\c2cccs2)SC1=S)Nc1nc2ccccc2s1` is 12.7%; for `NNC(=O)COc1ccc2c(c1Br)CCCC2` it is -25.1%.
Consider `COC(=O)c1cc(-c2ccc(C)cc2)nc2ccccc12`, for which the displacement was 2.1%.
Take `COc1cccc(C2C(C(=O)Nc3ccccc3)=C(C)N=c3s/c(=C/c4ccccc4OC)c(=O)n32)c1` (stereo unspecified): the displacement is 12.1%.
The figure for `O=C(O)CSc1nnc2c(n1)[nH]c1ccccc12` is 3.1%.
The figure for `O=C(O)c1ccc(Cl)c(S(=O)(=O)N2CCCC2)c1` is 5.8%.
Then `O=C1OC(c2cccc(F)c2)=N/C1=C\c1ccc(F)cc1`, with -2.2%; and `CCOC(=O)C(=C/C=C1/Sc2ccccc2N1C)C(=O)OCC`, with 131%; and `CCOC(=O)C1=C(C)N=c2s/c(=C\C=C\c3ccccc3)c(=O)n2C1c1ccc(OC(C)=O)cc1` (stereo unspecified), with 16.9%.
For the compound `N#C/C(=C\c1ccc(-c2cccc([N+](=O)[O-])c2)o1)C(=O)N1CCOCC1`, the displacement stood at -3.5%.
As to `COC(=O)c1sccc1NC(=O)/C=C/c1ccc([N+](=O)[O-])cc1`, the displacement is 5.4%.
As for `Cc1ccc(CN2CCN(/N=C/c3ccc(C(=O)O)cc3)CC2)cc1`, the displacement stood at 16.4%.
Then `CSc1ccccc1NC(=O)CC1Nc2cc(C)c(C)cc2NC1=O` (stereo unspecified), with -41.6%; and `Cc1ccccc1OCCOc1ccc(/C=C2/SC(=S)N(C)C2=O)cc1`, with 0.3%; and `CCCOc1ccc(N2C(=O)CC(NCCNc3ccc([N+](=O)[O-])cn3)C2=O)cc1` (stereo unspecified), with -1.7%.
Then `O=S(=O)(c1ccc(Cl)cc1)n1cccc1`, with 6.8%; and `O=C(NCc1cccnc1)C(=O)N1CCCCC1`, with -1.4%; and `COc1ccc(NC(=O)CCN2C(=O)/C(=C\c3cccc(OC)c3)SC2=S)cc1`, with -5.5%.
The figure for `Cc1ccc2c(c1)c(-c1ccccc1)c(-c1ccccc1)n2CC(O)CN1C(=O)CSC1=O` (stereo unspecified) is 11.4%; for `O=C(Nc1ccccc1Br)C1CC(=O)N(c2ccccc2)C1` (stereo unspecified) it is 77.5%; for `O=C1NN(c2ccccc2)C(=O)/C1=C\C=C\c1ccccc1` it is 30.9%.
With `CCOC(=O)C1=C(O)/C(=C/c2cccc(Br)c2)SC1=Nc1ccc([N+](=O)[O-])cc1`, the displacement came out at 63.1%.
Turning to `Cc1ccc(C(=O)Nc2c(C(=O)N3CCC(Cc4ccccc4)CC3)cnn2-c2ccccc2)cc1`, the displacement is -8.3%.
The figure for `C=CCN1C(=O)/C(=C\c2ccc(-c3cc(Cl)cc(Cl)c3)o2)SC1=S` is 1.7%; for `CC(=O)Nc1nonc1-c1nc2ccccc2n1Cc1ccccc1` it is 49.8%; for `CC(=O)CCc1oc2ccc(Br)cc2c1-c1ccc(C)o1` it is -10.4%.
Regarding `CC1(C)Cc2ccccc2-c2nnc(-c3cccs3)n21`, the displacement was found to be -8.6%.
For `CC(C)CNC(=O)C(=O)Nc1ccc(Oc2ccccc2)cc1`, the displacement was found to be 5.2%.
Then `CCOC(=O)C1=C(O)/C(=C/c2ccc(O)c(OCC)c2)SC1=Nc1ccc([N+](=O)[O-])cc1`, with -5.5%; and `COc1ccc(C=C2C(=O)N(C)C(=O)N(C)C2=O)cc1OC`, with 0.6%; and `O=C(Nc1cccnc1)c1cccc(C(=O)Nc2cccnc2)n1`, with -7.2%.
The figure for `Cc1cccc(NC(=O)c2cc3c(ccc4ccccc43)oc2=O)n1` is -7%; for `CC(=O)c1ccc(N2CCN(C(=O)c3cccs3)CC2)c(F)c1` it is -4.6%.
As for `COc1ccc(-n2c(SCC(=O)Nc3ccc(C)cc3)nc(O)c(Cc3ccccc3)c2=O)cc1`, the displacement was 22.8%.
The figure for `COc1ccc(/C=C2\C=C(c3ccc(C)cc3)OC2=O)cc1C` is 10.4%; for `CN1CCN(CC(=O)N2CCn3c4c(c5cc(C6CCCCC6)ccc53)CCCC42)CC1` (stereo unspecified) it is 60.9%; for `O=C1c2ccccc2-c2onc3ccc(NC4CCCCC4)c1c23` it is 59.4%.
The figure for `CCOc1cc(/C=N/NC(=O)c2ccncc2)ccc1OC(=O)c1ccc([N+](=O)[O-])cc1` is 6.9%; for `COc1ccc(-c2c(C#N)c(N)nc3c2CCCCC3)cc1OC` it is -2.3%.
The figure for `COc1ccc(/C=C2\SC(=S)N(CC(=O)Nc3ncc(Cc4cccc([N+](=O)[O-])c4)s3)C2=O)cc1OC` is 9.7%; for `O=C(/C=C/c1ccc(-c2cc(Cl)ccc2Cl)o1)c1ccco1` it is 126%.
In the case of `CCOC(=O)C1=C(C)N=c2s/c(=C\c3ccc4c(c3)OCO4)c(=O)n2C1c1ccc2c(c1)OCO2` (stereo unspecified), the displacement is 3.5%.
`COc1ccc(OC)c(/C=C/C(=O)Oc2cc(C)cc(C)c2)c1`: the displacement is 11.8%.
Then `Cn1c(=O)cc2c3c(c(Nc4cccc(Cl)c4)ccc31)C(=O)c1ccccc1-2`, with 15.7%.
`C=CCc1cccc2cc(C(=O)Nc3ccc(NC(C)=O)cc3)c(=O)oc12`: the displacement was -13.3%.
The figure for `COc1ccc(Cl)cc1N=CC1=C(O)CC(C)(C)CC1=O` is 3.1%.
For the compound `COc1ccc(NC(=O)CN(c2cc(OC)ccc2OC)S(C)(=O)=O)cc1`, the displacement was 13.1%.
Then `COc1ccc(-n2c(=O)c3c4c(sc3n3c(SCCC(C)C)nnc23)CCCC4)cc1`, with 89.8%; and `Cc1ccc(-n2c(C)cc(C=C3C(=O)NC(=S)NC3=O)c2C)cc1C`, with 0.1%.
Turning to `C/C(=N/NC(=O)c1sc2cc(F)ccc2c1Cl)c1cccs1`, the displacement worked out at 132%.
Consider `Cc1cc(N2C(=O)NC(=O)/C(=C\C=C\c3ccco3)C2=O)ccc1Br`, for which the displacement was -3.7%.
The figure for `CC1=NN(C(=O)c2cccnc2)C(O)(c2ccccc2)C1` (stereo unspecified) is -6.3%.
Then `c1ccc(CCSc2nc3ccccc3[nH]2)cc1`, with 6.2%; and `O=CN1CCN(c2nc(-c3ccccc3)c3cc(Cl)ccc3n2)CC1`, with 113%.
Then `COc1ccc(/C=C2\SC(=S)N(c3ccc(F)cc3)C2=O)cc1OC`, with 105%.
In the case of `COc1cc(/C=C2/C(=O)NC(=O)N(c3cccc(C)c3)C2=O)ccc1OCCOc1ccccc1`, the displacement was 19%.
The figure for `C=CCOc1ccc(/C=C2\C(=O)C(C(=O)OC)=C(C)N2c2ccc(C)cc2)cc1` is -24.7%.
The figure for `Cc1cccc(N2C(=O)c3cccc4c(N5CCCCC5)ccc(c34)C2=O)c1` is 15.5%; for `O=C(O)/C=C\C(=O)Nc1ccccc1SC(F)(F)F` it is 9.3%; for `Cc1ccccc1NC(=O)c1cc2ccccc2c(/C=N/n2cnnc2)c1O` it is 109%.
`CCCC1=NN2C(=N)/C(=C/c3ccc(-c4ccccc4C(=O)OC)o3)C(=O)N=C2S1`: the displacement was determined as -37%.
With `COc1ccc(/C=C2\C(=O)NC(=O)N(c3cccc(Br)c3)C2=O)c(OC)c1`, the displacement is 122%.
The figure for `CCOc1ccc(N2C(=O)NC(=O)/C(=C\c3ccc(-c4ccc([N+](=O)[O-])cc4OC)o3)C2=O)cc1` is 23%.
Then `COc1ccc(OC)c(/C=C2\NC(=S)N(c3ccccc3)C2=O)c1`, with 62.3%; and `CCC1=NN2C(=N)/C(=C/c3ccc(-c4ccc([N+](=O)[O-])cc4OC)o3)C(=O)N=C2S1`, with 4.4%.
The figure for `Cc1ccc(C2=NC(=O)/C(=C/c3ccc4c(c3)OCO4)S2)cc1` is 0.5%; for `N#Cc1c(/N=C/c2cc([N+](=O)[O-])c(N3CCOCC3)cc2N2CCOCC2)sc2c1CCCC2` it is 14.5%; for `O=C1CC(N2CCC(O)CC2)C(=O)N1c1ccc(Cl)cc1` (stereo unspecified) it is -4.9%.
Turning to `O=C1CC(Nc2ccc(F)cc2)C(=O)N1c1ccccc1C(F)(F)F` (stereo unspecified), the displacement amounted to 1.1%.
Consider `O=C(Nc1ccccc1I)C1CC(=O)N(c2ccc(Br)cc2)C1` (stereo unspecified), for which the displacement was -26%.
Then `Cc1ccc(-c2csc(/C(C#N)=C/c3ccsc3)n2)cc1`, with -5.9%.
Then `CC1CN(C(=O)c2cccs2)CC(C)O1` (stereo unspecified), with 3.3%; and `O=C(Nc1cc(Cl)cc(Cl)c1)c1ccc(-c2ccc([N+](=O)[O-])cc2)o1`, with 5.1%.
Then `CN1CCN(C(=O)CCN2C(=O)c3cccc4cccc(c34)C2=O)CC1`, with 18.2%; and `CN1C(=O)/C(=C\c2ccccc2OCCOc2ccc(Br)cc2)SC1=S`, with 2.3%.
Turning to `Cc1ccc(C(=O)O)cc1-n1c(C)ccc1C`, the displacement amounted to 83.2%.
Then `COc1ccc(NC2(c3ccccc3)C(=O)c3c(Cl)c(Cl)c(Cl)c(Cl)c3C2=O)cc1`, with 4.4%; and `Cc1cc(C)cc(N2C(=O)NC(=O)/C(=C\c3ccccc3C)C2=O)c1`, with 6.3%; and `N#C/C(=N\Nc1ccccc1)c1nc(-c2ccc(F)cc2)cs1`, with 127%.
